Assay results: PubChem BioAssay (NCI)
Compounds without any hit were thinned out: in the full panel of roughly 79,000, 15% have a hit. Active and inactive are the calls of the source. No stated cut-off is given here; in the data, active means growth inhibition above about 70%; inactive means the rest.

Assays:
[1] = NCI Yeast Anticancer Drug Screen. Data for the rad50 strain (AID 155);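 further: 0% = growth of vehicle-only cultures of the same strain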; settings: S. cerevisiae rad50 strain growth inhibition, hits give high values
Method in brief: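 DNA repair mutant yeast, compound exposure, growth read-out; inhibition is taken relative to vehicle.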

[2] = NCI Yeast Anticancer Drug Screen. Data for the mec2-1 strain (AID 157); settings: S. cerevisiae mec2-1 strain, hits give high values
Method in brief: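 Cells of the genetically defined mec2-1 yeast strain are incubated with test compound. Inhibition of growth is calculated against vehicle-treated controls.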

[3] = NCI Yeast Anticancer Drug Screen. Data for the sgs1 mgt1 strain (AID 161);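 further: 0% = growth of cultures given vehicle only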; settings: S. cerevisiae sgs1 mgt1 strain, hits give high values
Method in brief: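 Test agents were incubated with a DNA-repair-mutant yeast strain. Growth was then read and compared against vehicle-treated controls.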

[4] = NCI Yeast Anticancer Drug Screen. Data for the cln2 rad14 strain (AID 165);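 further: 0% = growth equal to vehicle treated cultures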; settings: S. cerevisiae cln2 rad14 strain, hits give high values
Method in brief: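 The screen exposed genetically defined yeast (cln2 rad14) to test compounds and scored growth inhibition relative to vehicle-treated controls.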

[5] = NCI Yeast Anticancer Drug Screen. Data for the bub3 strain (AID 167); settings: S. cerevisiae bub3 mutant strain, hits give high values
Method in brief: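 In this screen, a yeast mutant lacking normal mitotic checkpoint function is challenged with compound. Relative growth versus vehicle gives the inhibition value.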

[6] = NCI Yeast Anticancer Drug Screen. Data for the mlh1 rad18 strain (AID 175); settings: S. cerevisiae mlh1 rad18 strain growth inhibition, hits give high values
Method in brief: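 Compound-treated yeast growth, normalised to vehicle controls. Strain bears defined DNA repair mutations.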

[7] = at 5.0 µM (retest, dose inferred, filed as 0.5)
[8] = at 50.0 µM (retest, dose inferred, filed as 5.0)

Measured: growth inhibition

Cc1sc(Cc2ccccc2)nc1-c1ccc(N=Cc2ccc(N(CCOS(C)(=O)=O)CCOS(C)(=O)=O)cc2)cc1
inactive: [1]; [7] 53% | [2]; [7] -10% | [3]; [7] 32% | [4]; [7] 38% | [5]; [7] 1%
active: [1]; [8] 95% | [1]; at 50.0 µM 94% | [2]; [8] 97% | [2]; at 50.0 µM 97.8% | [3]; [8] 95% | [3]; at 50.0 µM 96.5% | [4]; [8] 95% | [4]; at 50.0 µM 93.8% | [5]; [8] 94% | [5]; at 50.0 µM 91.3% | [6]; [7] 82% | [6]; [8] 95% | [6]; at 50.0 µM 96.5%

O=C(N/C(=C\c1ccc2c(c1)OCO2)c1nc2ccccc2s1)c1ccccc1
active: [1]; [8] 98% | [1]; at 50.0 µM 97% | [2]; [8] 98% | [2]; at 50.0 µM 97.9% | [3]; [8] 98% | [3]; at 50.0 µM 98.1% | [4]; [8] 97% | [4]; at 50.0 µM 96.8% | [5]; [8] 98% | [5]; at 50.0 µM 96.8% | [6]; [8] 97% | [6]; at 50.0 µM 97.5%
inactive: [1]; [7] 19% | [2]; [7] 1% | [3]; [7] 38% | [4]; [7] 10% | [5]; [7] 19% | [6]; [7] 18%

CC(C)OP(=O)(CCCCCCCCC/C=C/c1ccc2c(c1)OCCOCCOCCOCCO2)OC(C)C
active: [1]; [8] 98% | [1]; at 50.0 µM 97.8% | [2]; [8] 99% | [2]; at 50.0 µM 92.3% | [3]; [8] 98% | [3]; at 50.0 µM 98.2% | [4]; [8] 98% | [4]; at 50.0 µM 97.3% | [5]; [8] 99% | [5]; at 50.0 µM 98.3% | [6]; [8] 99% | [6]; at 50.0 µM 98.1%
inactive: [1]; [7] 20% | [2]; [7] 4% | [3]; [7] -4% | [4]; [7] 7% | [5]; [7] -11% | [6]; [7] 24%

CCCn1cnc2c(SCc3ccc(Cl)cc3Cl)nc(N)nc21
active: [1]; at 50.0 µM 97.1% | [2]; at 50.0 µM 97.2% | [3]; at 50.0 µM 97% | [4]; at 50.0 µM 97.2% | [5]; at 50.0 µM 97.5% | [6]; at 50.0 µM 95.7%
inactive: [1]; [7] 12% | [1]; [8] 14% | [2]; [7] 12% | [2]; [8] 12% | [3]; [7] 13% | [3]; [8] 15% | [4]; [7] 12% | [4]; [8] -9% | [5]; [7] 13% | [5]; [8] 16% | [6]; [7] 11% | [6]; [8] 12%

Cc1noc(NS(=O)(=O)c2ccc(NC(=S)/N=C/c3c(O)[nH]c(=O)[nH]c3=O)cc2)c1C
inactive: [1]; [7] -1% | [1]; [8] -5% | [1]; at 50.0 µM 16.1% | [2]; [7] -18% | [2]; [8] -11% | [2]; at 50.0 µM 9.75% | [3]; [7] -8% | [3]; [8] -5% | [3]; at 50.0 µM 16.5% | [4]; [7] -24% | [4]; [8] -19% | [4]; at 50.0 µM 44.8% | [5]; [7] 4% | [5]; [8] 10% | [5]; at 50.0 µM 6.05% | [6]; [7] 7% | [6]; [8] -2% | [6]; at 50.0 µM 15.8%

N#CC(C(=O)CCc1nc2ccccc2[nH]1)c1c(Cl)cccc1Cl (configuration not stated)
inactive: [1]; [7] -14% | [1]; [8] 19% | [1]; at 50.0 µM -21.2% | [2]; [7] 4% | [2]; [8] 12% | [2]; at 50.0 µM 8.05% | [3]; [7] 7% | [3]; [8] 2% | [3]; at 50.0 µM 19.6% | [4]; [7] -5% | [4]; [8] 3% | [4]; at 50.0 µM -30.1% | [5]; [7] -2% | [5]; [8] 6% | [5]; at 50.0 µM 6.75% | [6]; [7] -1% | [6]; [8] 0% | [6]; at 50.0 µM 16.1%

CCOC(=O)C1SC(=Nc2ccc(Cl)cc2C)N=C1C (configuration not stated)
inactive: [1]; [7] 29% | [2]; [7] 25% | [3]; [7] 32% | [4]; [7] 22% | [5]; [7] 24% | [6]; [7] 35%
active: [1]; [8] 98% | [1]; at 50.0 µM 89% | [2]; [8] 97% | [2]; at 50.0 µM 92.2% | [3]; [8] 99% | [3]; at 50.0 µM 91.7% | [4]; [8] 97% | [4]; at 50.0 µM 90.2% | [5]; [8] 98% | [5]; at 50.0 µM 91.2% | [6]; [8] 98% | [6]; at 50.0 µM 90%

N/C(=N\OC(=O)Nc1ccccc1)c1ccccc1
inactive: [1]; [7] 7% | [1]; [8] 51% | [1]; at 50.0 µM 42.1% | [2]; [7] 8% | [2]; [8] 40% | [2]; at 50.0 µM 33% | [3]; [7] 13% | [3]; at 50.0 µM 68% | [4]; [7] 2% | [4]; [8] 38% | [4]; at 50.0 µM 32.2% | [5]; [7] -3% | [5]; [8] 24% | [5]; at 50.0 µM 11.7% | [6]; [7] 4% | [6]; at 50.0 µM 58.6%
active: [3]; [8] 70% | [6]; [8] 76%

CCOC(=O)/C=C(\NC1CC(OC2C[C@](O)(C(C)=O)Cc3c(O)c4c(c(O)c32)C(=O)c2c(OC)cccc2C4=O)OC(C)C1O)C(=O)OCC (some centres not stated)
inactive: [1]; [7] 44% | [1]; at 50.0 µM 68.8% | [2]; [7] 28% | [3]; [7] 40% | [4]; [7] 44% | [5]; [7] 43% | [6]; [7] 34%
active: [1]; [8] 95% | [2]; [8] 97% | [2]; at 50.0 µM 74.3% | [3]; [8] 95% | [3]; at 50.0 µM 90.5% | [4]; [8] 92% | [4]; at 50.0 µM 88.7% | [5]; [8] 97% | [5]; at 50.0 µM 87.5% | [6]; [8] 96% | [6]; at 50.0 µM 87.5%
